Sampled rows, rich in hits. Any-hit rate of the full collection: about 2.6%.
mut p53 react: mutant p53 pathway re-activators, primary screen, cell-based, SW480, luciferase, single point, HTS | SW480 PUMA-promoter luciferase, p53 mutant reactivation | activation, % at 9.98 µM | actives 1.5% (n = 28,000) | AID 624151, 2012; in the data active means activation above about 52%
p53 mut binder: binders of human mutant p53, primary screen, biochemical, small molecule microarray, anti-GST fluorescence; mutant tumor protein p53 (GST-tagged), Homo sapiens; small molecule microarray binding; calls only; actives 0.4% (n = 17,000); AID 624136, 2012;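 active means compounds whose four printed spots each glow above background more than chance allows, each with a p-value under 7%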
c-Myc SMM: binders of human c-Myc, primary screen, biochemical, small molecule microarray, anti-His fluorescence | His-c-Myc binding | calls only | actives 1.5% (n = 17,000) | Myc proto-oncogene protein (Homo sapiens), P01106;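 active means spot fluorescence over background with P-value below 7% in all four replicate spots, showing protein binding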;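 further: score is binary with 100 for all four spots passing and 0 otherwise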
Target sequence (P01106 whole entry, looked up): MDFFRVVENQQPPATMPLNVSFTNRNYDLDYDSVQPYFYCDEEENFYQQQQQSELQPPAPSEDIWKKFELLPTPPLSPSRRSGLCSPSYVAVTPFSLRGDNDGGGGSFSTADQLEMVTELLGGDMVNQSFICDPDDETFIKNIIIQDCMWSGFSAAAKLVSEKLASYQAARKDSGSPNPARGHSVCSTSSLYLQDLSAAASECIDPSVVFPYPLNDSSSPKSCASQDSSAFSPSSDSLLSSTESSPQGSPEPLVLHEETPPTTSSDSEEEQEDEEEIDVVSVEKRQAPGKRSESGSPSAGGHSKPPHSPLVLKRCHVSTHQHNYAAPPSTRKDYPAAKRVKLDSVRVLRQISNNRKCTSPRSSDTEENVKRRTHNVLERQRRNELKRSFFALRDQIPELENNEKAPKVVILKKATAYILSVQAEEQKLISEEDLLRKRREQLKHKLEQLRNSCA
STAT3 SMM: STAT3 binders, primary screen, biochemical, small molecule microarray, single point, set 2. His-STAT3 binding, anti-His fluorescence. Signal transducer and activator of transcription 3 (Homo sapiens), P40763. calls only. actives 0.2% (n = 17,000);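 active means compounds whose four printed spots each show fluorescence over background unusually high for their array block, chance value under 7%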
NFkB SMM: binders of NF-kB p50 subunit, primary screen, biochemical, small molecule microarray, anti-His fluorescence; Nuclear factor NF-kappa-B p105 subunit (Homo sapiens), P19838; anti-His fluorescence binding; calls only; actives 1.3% (n = 17,000); AID 624139, 2012;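 active means spot fluorescence over background significantly raised, with a chance value under 7% in all four replicate spots of the compound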;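 further: probe protein is his-tagged human p50 processed subunit at 1 µg/ml; raw spot fluorescence signals with no normalization applied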
* = called active by the depositor; i = inactive; nt = not tested or not shown; + = active, no number.

SMILES	mut p53 react	p53 mut binder	c-Myc SMM	STAT3 SMM	NFkB SMM
C[C@@H]1CN([C@@H](C)CO)C(=O)c2cc(NC(=O)c3ccccc3)ccc2O[C@@H](C)CCCCO[C@H]1CN(C)CC1CCCCC1	nt	i	+	i	i
O=C(CS(=O)c1ccccc1[N+](=O)[O-])Nc1cccc(C(F)(F)F)c1 (stereo not drawn)	71*	i	i	i	i
C[C@@H]1O[C@@H](O[C@H]2[C@H](O[C@H]3[C@H](O[C@H]4CC[C@@]5(C)C(CC[C@]6(C)C5CC=C5[C@@H]7CC(C)(C)C[C@@H](O)[C@]7(C)CC[C@]56C)[C@@]4(C)CO)O[C@H](C(=O)O)[C@@H](O)[C@@H]3O)OC[C@H](O)[C@@H]2O)[C@H](O)[C@H](O)[C@H]1O (stereo partly drawn)	4	+	+	i	i
C[C@@H]1CN([C@@H](C)CO)C(=O)c2cc(NC(=O)Nc3cccc4ccccc34)ccc2O[C@@H](C)CCCCO[C@@H]1CN(C)CC1CCCCC1	nt	i	+	i	+
Cc1ccc2oc(-c3cccc(NC(=O)COc4ccc5ccccc5c4)c3)nc2c1	82*	nt	nt	nt	nt
O=[N+]([O-])c1ccc(OCCCSc2ncccn2)cc1	57*	nt	nt	nt	nt
CCN(CC(=O)Nc1cccc(OC)c1)S(=O)(=O)c1ccc2ccccc2c1	11	nt	nt	nt	nt
CC(C)NC(=O)Nc1cccc2c1O[C@H](CN(C)Cc1ccccc1)[C@H](C)CN([C@@H](C)CO)C2=O	6	i	i	i	i
Cc1ccc2nc(-c3ccc(NC(=O)COc4ccc([N+](=O)[O-])cc4)cc3)sc2c1	70*	i	i	i	i
Cn1c(SCC(=O)n2c3c(c4ccccc42)CCCC3)nnc1-c1ccco1	-30	nt	nt	nt	nt
Cc1cccc(OCC(=O)Nc2cccc(-c3nc4cc(C)ccc4o3)c2)c1	86*	nt	nt	nt	nt
C[C@H](CO)N1C[C@H](C)[C@H](CN(C)Cc2ccncc2)OCCCC[C@H](C)Oc2ccc(NC(=O)Nc3ccccc3)cc2C1=O	-6	+	i	+	i
C[C@@H]1CN([C@H](C)CO)C(=O)c2cc(NC(=O)c3ccncc3)ccc2O[C@@H](C)CCCCO[C@@H]1CN(C)C(=O)Nc1cccc2ccccc12	-19	i	i	+	i
Cc1ccc2nc(-c3cccc(NC(=O)COc4ccc([N+](=O)[O-])cc4)c3)oc2c1	72*	nt	nt	nt	nt
C[C@@H]1O[C@@H](O[C@H]2[C@H](O[C@H]3[C@H](O)[C@@H](C(=O)O)O[C@@H](O[C@H]4CC[C@@]5(C)C(CC[C@]6(C)C5CC[C@]57OC[C@@]8(CCC(C)(C)CC85)[C@H](O)C[C@]76C)C4(C)C)[C@@H]3O[C@@H]3O[C@H](CO)[C@@H](O[C@@H]4OC[C@@H](O)[C@H](O)[C@H]4O)[C@H](O)[C@H]3O)O[C@H](CO)[C@H](O)[C@@H]2O)[C@H](O)[C@H](O)[C@H]1O (stereo partly drawn)	-3	i	+	i	+
O=C(Nc1cccnc1)c1nc2ncccn2n1	-1	nt	nt	nt	nt
O=C(CSc1nc2nc3c(cc2c(=O)n1-c1ccccc1)CCCC3)Nc1ccc(Cl)cc1	-25	nt	nt	nt	nt
O=C(CC1(O)C(=O)N(Cc2cccc3ccccc23)c2ccccc21)c1ccccn1 (stereo not drawn)	-6	nt	nt	nt	nt
O=C(CSc1nc2ccc(NC(=O)c3ccccc3)cc2s1)Nc1cccc([N+](=O)[O-])c1	59*	nt	nt	nt	nt
COc1cc2c(cc1NC(=O)CCCOc1ccccc1)oc1ccccc12	-1	nt	nt	nt	nt
CCn1c(NCc2ccccc2O)nc2ccccc21	62*	i	i	i	i
CC(=O)c1c(O)cc(O[C@@H]2O[C@H](CO)[C@@H](O)[C@H](O)[C@H]2O)cc1O	18	i	i	i	i
CCOc1ccccc1C(=O)Oc1c(S(=O)(=O)c2ccc(C)cc2)c(C)nn1-c1ccccc1	-18	i	+	i	i
C[C@H]1CN([C@@H](C)CO)C(=O)Cc2cc(NS(=O)(=O)c3ccc(Cl)cc3)ccc2O[C@@H]1CN(C)CC1CCCCC1	-1	+	+	i	+
CC1(C)CC[C@]2(C(=O)O)CC[C@]3(C)C(=CCC4[C@@]5(C)CC[C@H](O[C@@H]6O[C@H](C(=O)O)[C@@H](O[C@@H]7OC[C@@H](O)[C@H](O)[C@H]7O)[C@H](O)[C@H]6O)C(C)(C)C5CC[C@]43C)C2C1 (stereo partly drawn)	-6	i	+	i	+
SMILES	mut p53 react	p53 mut binder	c-Myc SMM	STAT3 SMM	NFkB SMM
CC(C)NC(=O)N(C)C[C@@H]1OCCCC[C@@H](C)Oc2ccc(NC(=O)Nc3ccc(C(F)(F)F)cc3)cc2C(=O)N([C@@H](C)CO)C[C@@H]1C	-41	i	i	i	i
COc1ccc(CNc2nc3ccccc3n2C)c(O)c1	142*	i	i	i	i
CC(=O)Nc1ccc(OCC(=O)Nc2ccc(Cl)c(Cl)c2)cc1	65*	nt	nt	nt	nt
COc1ccc(/C=C/c2cc(O)cc(O[C@@H]3O[C@H](CO)[C@@H](O)[C@H](O)[C@H]3O)c2)cc1	64*	i	i	i	i
O=C(c1cccs1)n1nc(-c2ccc(Cl)cc2)nc1NCc1ccco1	102*	nt	nt	nt	nt
CC(=O)O[C@@H]1C[C@@H](C)[C@](O)(CCc2ccoc2)[C@]23CCC[C@](C)(C(=O)OC2)C13 (stereo partly drawn)	-10	i	i	i	i
CCn1c(SCC(=O)Nc2ccc(Cl)cc2)nnc1-c1ccco1	20	nt	nt	nt	nt
C[C@@H]1CN([C@@H](C)CO)C(=O)c2cc(NC(=O)c3ccncc3)ccc2O[C@@H](C)CCCCO[C@H]1CN(C)CC1CCCCC1	2	nt	nt	nt	nt

Compound activity (PubChem)
